From PubChem BioAssay
Rows were chosen to be rich in hits. Some 11% of all compounds tested hit in one or more screens of this group.
HP1b binding inh: blocks HP1-beta chromodomain binding to methylated histone tails; P83916; AlphaScreen HP1-beta / biotin-H3K9me3 peptide binding; Potency, µM (top dose mostly 114 µM), hits mostly inhibitors; 390,000 compounds, 0.56% hits; AID 540317; also: nearly all actives have a fitted effect of over 70% in size
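AlphaScreen: HP1-beta (50 nM) preformed 30 min with biotin-H3(1-18)K9me3 peptide (50 nM) in PBS pH 7.4, 0.01% Tween-20. Compound added for 30 min at RT, then streptavidin donor/nickel chelate acceptor beads (10 ug/mL) for 30 min.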
L3MBTL1 inh: inhibitors of human L3MBTL1 | 230,000 compounds, 0.66% hits | AlphaScreen L3MBTL1–H3K9me1 peptide binding | Potency, µM (highest dose often 57.1 µM), usual class: inhibitors | Q9Y468; also: nearly all actives have a fitted effect of over 60% in size
Target sequence (Q9Y468 whole entry, looked up): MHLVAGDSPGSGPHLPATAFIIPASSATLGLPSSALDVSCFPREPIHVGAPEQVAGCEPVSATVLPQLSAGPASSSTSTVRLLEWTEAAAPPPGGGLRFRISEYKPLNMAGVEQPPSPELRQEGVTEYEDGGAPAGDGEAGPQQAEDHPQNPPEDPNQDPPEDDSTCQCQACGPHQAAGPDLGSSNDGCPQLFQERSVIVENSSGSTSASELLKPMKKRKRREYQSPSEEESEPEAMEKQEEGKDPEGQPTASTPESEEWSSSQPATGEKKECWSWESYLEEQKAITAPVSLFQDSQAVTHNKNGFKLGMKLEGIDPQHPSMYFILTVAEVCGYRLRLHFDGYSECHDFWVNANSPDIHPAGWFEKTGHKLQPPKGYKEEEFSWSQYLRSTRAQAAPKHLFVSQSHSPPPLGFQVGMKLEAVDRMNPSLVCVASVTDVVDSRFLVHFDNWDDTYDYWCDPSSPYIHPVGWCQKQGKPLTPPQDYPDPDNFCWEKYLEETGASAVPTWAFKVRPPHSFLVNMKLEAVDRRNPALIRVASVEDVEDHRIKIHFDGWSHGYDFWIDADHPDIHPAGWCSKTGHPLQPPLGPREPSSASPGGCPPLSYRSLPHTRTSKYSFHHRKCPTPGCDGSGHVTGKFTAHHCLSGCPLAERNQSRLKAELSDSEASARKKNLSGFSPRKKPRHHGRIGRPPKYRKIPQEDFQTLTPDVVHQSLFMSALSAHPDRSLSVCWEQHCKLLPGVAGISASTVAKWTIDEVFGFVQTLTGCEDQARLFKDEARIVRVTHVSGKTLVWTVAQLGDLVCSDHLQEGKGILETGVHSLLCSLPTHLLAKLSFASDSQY
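AlphaScreen proximity signal between nickel-chelate acceptor and streptavidin donor beads (final 10 ug/mL) reports binding of 50 nM L3MBTL1 to 75 nM biotin-H3 K9me1 peptide; complex incubated with compounds 30 min at room temperature; cefsulodin titration as control.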
G9a inh: blocks human histone lysine methyltransferase G9a; Q96KQ7; G9a H3K9 monomethylation, AlphaScreen, 2 h; Potency, µM (series often up to 102 µM), usual class: inhibitors; 350,000 compounds, 8.8% hits; AID 504332; also: nearly all actives have a fitted effect of over 75% in size
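AlphaScreen detection with an anti-monomethyl H3K9 antibody quantified product after a 2 h room-temperature reaction containing 500 nM biotinylated H3K9 peptide, 20 µM SAM and 20 nM enzyme, which had been preincubated 15 min with compound.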
BAZ2B block: BAZ2B (human) inhibition. AID 504333. Potency, µM (top dose mostly 114 µM), usual class: inhibitors. AlphaScreen BAZ2B-H3K14Ac peptide displacement. 360,000 compounds, 4.4% hits; also: nearly all actives have a fitted effect of over 60% in size
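AlphaScreen luminescence quantifies BAZ2B engagement of H3K14Ac peptide; the protein and biotinylated peptide are both at 50 nM final, buffer PBS pH 7.4 with 0.01% Tween-20, all steps at room temperature.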
JMJD2A Tudor: blocks the human JMJD2A Tudor domain | AlphaScreen JMJD2A-Tudor / H3K4me3 peptide binding | Potency, µM (titrated, usually from 114 µM), hits mostly inhibitors | 390,000 compounds, 4.4% hits; also: nearly all actives have a fitted effect of over 50% in size
A number is an active result; [ ] = remark or other dose. Calls follow the shape of the dose curve; as a rule, active = well fitted inhibition curve with a large enough effect; inconclusive = small, poorly fitted or top-dose-only effect; inactive = no such curve, though single readings can be large or run the other way.

Screening CCOC(=O)Nc1ccc2c(CN3CCC(C(=O)OC)CC3)cc(=O)oc2c1 returned HP1b binding inh inactive, G9a inh inactive, BAZ2B block inactive and JMJD2A Tudor inactive.
`COc1ccc(OCC2CCNCC2)cc1` gave HP1b binding inh inactive, G9a inh 50µM, BAZ2B block inactive and JMJD2A Tudor inactive.
O=C(c1ccco1)N1CCN(Cc2ccc(F)cc2)CC1 was read as HP1b binding inh inconclusive, L3MBTL1 inh inactive, G9a inh 11.2µM, BAZ2B block 79.4µM and JMJD2A Tudor 20µM.
Screening O=C(O)c1nccnc1C(=O)Nc1ccc(S(=O)(=O)N2CCOCC2)cc1 returned HP1b binding inh inactive, L3MBTL1 inh inactive, G9a inh 45µM, BAZ2B block inactive and JMJD2A Tudor inconclusive.
For CCOC(=O)C1=C(N)n2c(s/c(=C\c3ccco3)c2=O)=C(C(=O)OC(C)C)C1c1ccco1 (stereo not given) the results were HP1b binding inh inactive, L3MBTL1 inh inactive, G9a inh 28µM, BAZ2B block inconclusive and JMJD2A Tudor inconclusive.
CC(Sc1nnc(-c2cccnc2)n1N)C(=O)Nc1ccc2c(c1)OCCO2 (stereo not given) was read as HP1b binding inh inactive, L3MBTL1 inh inactive, G9a inh 56.2µM, BAZ2B block inactive and JMJD2A Tudor inactive.
Cc1cccc(NC(=O)CN(C)C(=O)c2ccc(N3CCCCCC3)c([N+](=O)[O-])c2)c1C was read as HP1b binding inh inactive, L3MBTL1 inh inactive and JMJD2A Tudor inconclusive.
Screening O=C1C(=Cc2ccco2)CCC1=Cc1ccco1 returned HP1b binding inh 3.5µM and JMJD2A Tudor 3.2µM.
Cc1ccc(Cl)cc1NS(=O)(=O)c1cc2c3c(c1)CC(=O)N3CCC2 was read as HP1b binding inh inactive, G9a inh inactive, BAZ2B block inactive and JMJD2A Tudor inactive.
Screening CC(C)CCNC(=O)Nc1ccc2c(c1)N(Cc1ccccc1)C(=O)c1ccccc1S2 returned HP1b binding inh inactive, G9a inh inactive, BAZ2B block inactive and JMJD2A Tudor inactive.
`CCOC(=O)c1cc(-c2ccc(OC)cc2)n(CCC(=O)Nc2ccc(OC)cc2OC)c1C` gave HP1b binding inh inactive, G9a inh inconclusive, BAZ2B block inactive and JMJD2A Tudor inconclusive.
For O=C(NCCc1ccccc1)c1ccncc1 the results were L3MBTL1 inh inactive, G9a inh inconclusive and BAZ2B block inactive.
Screening COc1ccc(-c2nnc(SCC(=O)Nc3cccc(Cl)c3C)nc2-c2ccc(OC)cc2)cc1 returned HP1b binding inh inactive, G9a inh inactive, BAZ2B block inactive and JMJD2A Tudor inconclusive.
Screening Cc1ccc(OCC(=O)OC2CCCN(C)C2)cc1 (stereo not given) returned HP1b binding inh inactive, L3MBTL1 inh inactive, G9a inh inactive[0.501 µM], BAZ2B block inactive and JMJD2A Tudor inconclusive.
`CCc1nnc(NC(=O)c2nc(S(C)(=O)=O)ncc2Cl)s1` gave HP1b binding inh inactive, G9a inh 7.1µM, BAZ2B block inactive and JMJD2A Tudor 10µM.
Cc1cccc2c1N(C(=O)CN1C(=O)c3ccccc3C1=O)C(C)(C)c1ssc(=S)c1-2 was read as HP1b binding inh inconclusive, L3MBTL1 inh inactive, G9a inh inactive, BAZ2B block inconclusive and JMJD2A Tudor inconclusive.
CCN(CCCNC(=O)C1CCN(S(=O)(=O)c2c(C)[nH]c(=O)[nH]c2=O)CC1)c1cccc(C)c1 was read as HP1b binding inh inactive, G9a inh 50µM, BAZ2B block inactive and JMJD2A Tudor inactive.
O=C(Cc1ccccc1F)Nc1ccc(S(=O)(=O)N2CCCC2)cc1 was read as HP1b binding inh inactive, L3MBTL1 inh inactive and JMJD2A Tudor inactive.
`COc1cc2[nH]c(=S)nc(NCc3cccs3)c2cc1OC` gave HP1b binding inh inactive, G9a inh 28µM, BAZ2B block inactive and JMJD2A Tudor inactive.
CN1CCN(c2ccc(NC(=O)c3ccc(-c4ccc(Br)cc4)o3)cc2)CC1 was read as HP1b binding inh inconclusive, L3MBTL1 inh inactive[11.4 µM], G9a inh 31.6µM, BAZ2B block 25.1µM and JMJD2A Tudor 35.5µM.
For CN1CCC(NC(=O)c2cccc(Oc3ccccc3)c2)CC1 the results were HP1b binding inh inactive, BAZ2B block inactive and JMJD2A Tudor inactive.
Screening CSc1ccc(/C=N/Nc2ccc(Cl)c(C(=O)O)c2)cc1 returned HP1b binding inh inactive, L3MBTL1 inh inactive, G9a inh 10µM, BAZ2B block inactive and JMJD2A Tudor inactive.
`CC(=O)N1c2ccc(S(=O)(=O)N3CCCCCC3)cc2CC1C(=O)NCc1ccccc1` (stereo not given) gave HP1b binding inh inactive, G9a inh inactive, BAZ2B block inactive and JMJD2A Tudor inactive.
`COc1cc(C=Nc2cccc(C)c2)c(O)c([N+](=O)[O-])c1` gave HP1b binding inh inactive, L3MBTL1 inh inactive, G9a inh inactive, BAZ2B block 50µM and JMJD2A Tudor inconclusive.
Screening C[C@H]1COC(=O)[C@@H](NC(=O)OCC2c3ccccc3-c3ccccc32)C/C=C\C[C@H](CC(=O)NCCO)C(=O)N1 returned HP1b binding inh inactive, L3MBTL1 inh inactive and JMJD2A Tudor inactive.
`CN(C)C(CNc1ccc(C(F)(F)F)cc1[N+](=O)[O-])c1ccccc1` (stereo not given) gave HP1b binding inh 45µM, G9a inh 32µM, BAZ2B block 8.9µM and JMJD2A Tudor 35µM.
Screening COc1cc(S(=O)(=O)NCCc2c(C)[nH]c3ccc(C)cc23)ccc1Br returned HP1b binding inh inconclusive, G9a inh inconclusive, BAZ2B block inconclusive and JMJD2A Tudor 50µM.
`CCOC(=O)C(Cc1ccccc1)C(=O)Nc1cccc(C)c1` (stereo not given) gave HP1b binding inh inactive, L3MBTL1 inh inactive, G9a inh inactive, BAZ2B block inactive and JMJD2A Tudor inactive.
`Cc1ccc(-n2nc(C(=O)NC(C)C)c(=O)n(C)c2=O)cc1` gave HP1b binding inh inactive, G9a inh inactive, BAZ2B block inactive and JMJD2A Tudor inactive.
COc1ccc(N2CCN(C(=O)C(=O)c3c(C)[nH]c4ccccc34)CC2)cc1 was read as HP1b binding inh inactive, G9a inh 40µM, BAZ2B block inconclusive and JMJD2A Tudor inconclusive.
`CCC(CO)Oc1cc(NCc2ccc(Cl)cc2)c2ncn(C(C)C)c2c1` (stereo not given) gave HP1b binding inh inactive, L3MBTL1 inh inactive and JMJD2A Tudor 50.1µM.
Screening COc1ccc(-n2c(Cn3nc(C(F)(F)F)cc3C)n[nH]c2=S)cc1 returned HP1b binding inh inactive, L3MBTL1 inh inactive, G9a inh 7.94µM, BAZ2B block inactive and JMJD2A Tudor inconclusive.
`COc1ccc(Cl)cc1NC(=O)CSc1sc2c(O)cc(=O)[nH]c2c1C#N` gave HP1b binding inh inactive, G9a inh inconclusive, BAZ2B block inactive and JMJD2A Tudor inactive.
O=C(c1cccc(Cl)c1)N1CCN(C2CCCCC2)CC1 was read as HP1b binding inh inconclusive, L3MBTL1 inh inactive, BAZ2B block inconclusive and JMJD2A Tudor 7.9µM.
`O=C(C(c1ccccc1)C(O)(c1ccccc1)c1ccccc1)N1CCOCC1` (stereo not given) gave HP1b binding inh inactive and JMJD2A Tudor inactive.
For COc1ccc(CCNC(=O)Cc2c(C)c3c(cc(C)c4c(C)coc43)oc2=O)cc1OC the results were HP1b binding inh inactive, G9a inh inactive, BAZ2B block inactive and JMJD2A Tudor inactive.
